Source: PubChem BioAssay (Tox21)
Several values for one entry are separate records, joined by “and”; a condition that tells them apart may be missing. Equal entries are not always repeated. Results filed as inconclusive are left out. Entries that show only a call come without a potency. Where a structure was tested more than once in an assay, its records may differ in their call. Activity calls are given as the source filed them. Unless noted, the call rests on the fitted dose curve; in most records, active means well fitted curve in the direction sought with a large enough effect in the repeat runs; inconclusive means weak or mixed curves; inactive means no such curve, though single readings can be large; an effect the other way counts as inactive or inconclusive.

How the values were obtained:
[1] = A CellTox Green Cytotoxicity Assay to monitor cytotoxicity in HepG2 cells - 8 hour (AID 1224890); further: nearly all actives have a fitted effect of over 45% in size; further: potency means the concentration at half of the fitted maximal effect
Outline: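 HepG2 cells were seeded together with the CellTox Green dye at 600 cells/well, left 5 h at 37 C/5% CO2, then given compounds in DMSO. Fluorescence from dye bound to dead-cell DNA was read repeatedly over 40 h of treatment at 37 C.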

[2] = qHTS assay to identify small molecule antagonists of the estrogen receptor alpha (ER-alpha) signaling pathway using the BG1 cell line in the presence of 0.1 nM 17-beta-estradiol - cell viability counter screen (AID 1259241); further: nearly all actives have a fitted effect of over 40% in size
Outline: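 Viability in VM7Luc4E2 cells after 22 hr compound exposure under 0.1 nM 17beta-estradiol stimulation, by CellTiter-Fluor.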

[3] = biological target: Estrogen receptor (Homo sapiens) (UniProt P03372); test: qHTS assay to identify small molecule antagonists of the estrogen receptor alpha (ER-alpha) signaling pathway using the BG1 cell line in the presence of 0.1 nM 17-beta-estradiol (AID 1259244); further: nearly all actives have a fitted effect of over 50% in size; further: potency means the concentration at half of the fitted maximal effect
Chain of Estrogen receptor (Homo sapiens) (P03372 whole entry, looked up): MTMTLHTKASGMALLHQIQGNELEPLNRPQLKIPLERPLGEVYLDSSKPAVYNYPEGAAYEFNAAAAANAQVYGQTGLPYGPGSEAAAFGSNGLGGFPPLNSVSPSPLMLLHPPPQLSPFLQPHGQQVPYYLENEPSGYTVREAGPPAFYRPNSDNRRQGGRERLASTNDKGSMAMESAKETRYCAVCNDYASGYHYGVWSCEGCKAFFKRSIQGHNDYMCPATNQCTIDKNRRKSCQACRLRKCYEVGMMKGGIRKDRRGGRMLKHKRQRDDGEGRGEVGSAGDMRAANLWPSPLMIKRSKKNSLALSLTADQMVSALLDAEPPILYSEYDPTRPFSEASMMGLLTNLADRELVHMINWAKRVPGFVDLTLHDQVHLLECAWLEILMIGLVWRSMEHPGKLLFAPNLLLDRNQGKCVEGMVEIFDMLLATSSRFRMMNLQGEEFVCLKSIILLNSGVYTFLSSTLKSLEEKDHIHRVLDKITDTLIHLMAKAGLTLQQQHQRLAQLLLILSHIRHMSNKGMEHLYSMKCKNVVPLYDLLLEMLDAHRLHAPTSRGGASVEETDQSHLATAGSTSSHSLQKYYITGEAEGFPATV
Outline: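 VM7Luc4E2 cells (endogenous full-length ER-alpha, stable 4xERE-luciferase) were grown 5 days in phenol red-free medium with charcoal-stripped FBS, then exposed 22 h at 37C to compounds plus 0.1 nM (final) 17beta-estradiol; ONE-Glo luminescence read-out.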

[4] = qHTS assay to identify small molecule phospholipidosis (PLD) inducers (AID 1259344; active means well fitted curve in the direction sought with a large enough effect; an effect the other way counts as inactive or inconclusive)
Outline: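 HepG2 cells, 900/well, treated with compound plus LipidTOX Red for 24 h at 37 C; amiodarone positive and DMSO negative controls. Fixed with paraformaldehyde/Hoechst, then high-content imaging scored LipidTOX pit count and integrated intensity per well and per cell.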

[5] = qHTS assay to identify small molecule HDAC inhibitors - cell viability counter screen (AID 1259365); further: series mostly up to about 92 µM; nearly all actives have a fitted effect of over 50% in size
Outline: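 Cytotoxicity was gauged in wild-type HCT-116 cells after a brief 2hr treatment with DMSO-dissolved compounds at 37C and 5% CO2, using CellTiter-Glo luminescence developed for 30min at room temperature.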

[6] = qHTS assay to identify small molecule agonists of the sonic hedgehog signaling (Shh) pathway - cell viability counter screen (AID 1259366); further: nearly all actives have a fitted effect of over 50% in size; further: potency means the concentration at half of the fitted maximal effect
Outline: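 Stable Gli1-Luc NIH/3T3 clone, 2,000 cells/well. Compound exposure 24hr at 37C. Read-out: CellTiter-Fluor fluorescence.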

[7] = qHTS assay to identify small molecule agonists of the sonic hedgehog signaling (Shh) pathway (AID 1259368; calls by dose curve; further: series mostly up to about 92 µM; nearly all actives have a fitted effect of over 15% in size)
Outline: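 NIH/3T3-derived 3T3Gli1-Luc cells carrying a stably integrated Gli1 response element–firefly luciferase reporter were plated, left 4 hr at 37 C, then given compounds in DMSO for 24 hr. Luminescence was read 30 min after adding luciferase reagent.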

[8] = qHTS assay to identify small molecule antagonists of the sonic hedgehog signaling (Shh) pathway (AID 1259369; calls by dose curve; further: nearly all actives have a fitted effect of over 45% in size; further: potency means the concentration at half of the fitted maximal effect)
Outline: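 NIH/3T3-derived 3T3Gli1-Luc cells with stably integrated Gli1-Luc reporter were preincubated 4hr at 37 C, then given compounds in DMSO plus Shh conditioned medium and incubated 24hr. Firefly luciferase luminescence read after 30min reagent at room temperature.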

[9] = qHTS assay to identify small molecule agonists of the androgen receptor (AR) signaling pathway in the presence of an antagonist - cell viability counter screen (AID 1259379); further: nearly all actives have a fitted effect of over 25% in size; further: potency means the concentration at half of the fitted maximal effect
Outline: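 MDA-kb2 human breast carcinoma cells (stable MMTV-luciferase, AR/GR responsive) were seeded 3,000 cells/well, pre-incubated 5 hr at 37C without CO2, then given 3.0uM nilutamide and compounds at 15 concentrations for 16 hr. Viability was read by CellTiter-Fluor fluorescence.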

[10] = qHTS assay to identify small molecule agonists of the estrogen receptor beta (ER-beta) signaling pathway - cell viability counter screen (AID 1259380); further: nearly all actives have a fitted effect of over 30% in size; further: potency means the concentration at half of the fitted maximal effect
Outline: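 ER-beta-UAS-bla HEK293T cells in medium with 2% charcoal-stripped FBS were preincubated 6 hr at 37C, dosed with compound in DMSO for 16 hr, then after the bla read, CellTiter-Glo was added for 30 min at room temperature; luminescence recorded.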

[11] = qHTS assay to identify small molecule antagonists of the estrogen receptor beta (ER-beta) signaling pathway - cell viability counter screen (AID 1259382); further: nearly all actives have a fitted effect of over 55% in size; further: potency means the concentration at half of the fitted maximal effect
Outline: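 ER-beta-UAS-bla HEK293T cells (2,000/well, 2% charcoal-stripped FBS) were pre-incubated 6 hr at 37C, then given compound plus 1nM final 17-beta-estradiol for 16 hr. Viability was read in the same wells by CellTiter-Glo luminescence after 30 min at room temperature.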

[12] = biological target: Estrogen receptor (Homo sapiens) (UniProt P03372); test: qHTS assay to identify small molecule agonists of the estrogen receptor alpha (ER-alpha) signaling pathway in the presence of an antagonist (AID 1259383; calls by dose curve; further: nearly all actives have a fitted effect of over 15% in size; further: potency means the concentration at half of the fitted maximal effect; on activation: top concentration of the series differs between compounds)
Outline: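 VM7Luc4E2 cells (endogenous full-length ER-alpha, 4×ERE-luciferase) were precultured 5 days in phenol red-free medium with 10% charcoal-stripped FBS, given 10.0nM ICI-182,780 (final), then treated with compounds at 15 concentrations for 22hr at 37C; luminescence read with ONE-Glo.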

[13] = qHTS assay to identify small molecule agonists or antagonists of the thyroid stimulating hormone receptor (TSHR) signaling pathway - wild type cell line counter screen (AID 1259384; calls by dose curve)
Outline: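 Wild-type Hek293 cells, 800/well, 18 h at 37C, then compound with Ro20-1724 for 30 min RT. cAMP by HTRF (cAMP-d2/anti-cAMP cryptate), 1 h RT, fluorescence read. 15 concentrations, triplicates.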

[14] = qHTS assay to identify small molecule HDAC inhibitors (AID 1259364); further: nearly all actives have a fitted effect of over 45% in size; further: potency means the concentration at half of the fitted maximal effect
Outline: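 Wild-type HCT-116 cells were plated overnight, exposed to compounds for 2 h at 37 °C, then given HDAC-Glo class I/II luminogenic reagent for 30 min at room temperature before luminescence was read.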

[15] = qHTS assay to identify small molecule antagonists of the sonic hedgehog signaling (Shh) pathway - cell viability counter screen (AID 1259367); further: nearly all actives have a fitted effect of over 55% in size
Outline: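 NIH/3T3-derived Gli1-Luc reporter cells, 2,000/well, plated 4 hr before compound addition, then stimulated with conditioned medium for 24 hr at 37C. Viability measured in the same wells by CellTiter-Fluor fluorescence, reagent added at 23 hr for 1 hr.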

[16] = biological target: Estrogen receptor beta (Homo sapiens) (UniProt Q92731); test: qHTS assay to identify small molecule antagonists of the estrogen receptor beta (ER-beta) signaling pathway (AID 1259378; active means well fitted inhibition curve with a large enough effect in the signal ratio in the repeat runs, not every such curve was filed as active; the % refers to the signal ratio)
Chain of Estrogen receptor beta (Homo sapiens) (Q92731 whole entry, looked up): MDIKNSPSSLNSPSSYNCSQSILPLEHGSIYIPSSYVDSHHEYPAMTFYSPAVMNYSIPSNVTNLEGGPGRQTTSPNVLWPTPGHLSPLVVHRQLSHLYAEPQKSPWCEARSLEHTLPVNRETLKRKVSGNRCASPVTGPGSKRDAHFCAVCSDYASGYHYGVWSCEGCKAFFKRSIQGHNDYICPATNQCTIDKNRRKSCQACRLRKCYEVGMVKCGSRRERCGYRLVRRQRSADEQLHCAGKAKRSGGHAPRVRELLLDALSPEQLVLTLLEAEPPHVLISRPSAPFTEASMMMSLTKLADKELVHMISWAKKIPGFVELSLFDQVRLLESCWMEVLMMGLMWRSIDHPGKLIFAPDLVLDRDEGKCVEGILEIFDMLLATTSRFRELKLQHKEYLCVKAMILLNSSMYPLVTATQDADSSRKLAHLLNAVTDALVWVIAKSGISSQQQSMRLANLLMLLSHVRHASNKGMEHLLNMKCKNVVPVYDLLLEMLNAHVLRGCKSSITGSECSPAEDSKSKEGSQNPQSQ
Outline: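 ER-beta-UAS-bla HEK293T cells in 2% charcoal-stripped FBS medium treated with compound plus 1nM final 17-beta-estradiol for 16 hr at 37C. Beta-lactamase reporter read by FRET substrate fluorescence after 2 hours at room temperature.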

[17] = biological target: Estrogen receptor beta (Homo sapiens) (UniProt Q92731); test: qHTS assay to identify small molecule agonists of the estrogen receptor beta (ER-beta) signaling pathway (AID 1259377; active means well fitted activation curve with a large enough effect in the signal ratio in the repeat runs, not every such curve was filed as active; the % refers to the signal ratio)
Outline: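 Measured by fluorescence intensity from a B/G FRET beta-lactamase substrate (2 h, room temperature) in ER-beta-UAS-bla HEK293T cells treated with DMSO-dissolved compounds for 16 hr at 37C and 5% CO2.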

[18] = qHTS assay to identify small molecule antagonists of the androgen receptor (AR) signaling pathway using the MDA cell line in the presence of 0.5 nM R1881 - cell viability counter screen (AID 1259242); further: nearly all actives have a fitted effect of over 45% in size
Outline: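 MDA-kb2 cells (human breast carcinoma, stably carrying MMTV-luciferase reporter) were exposed to compounds with 0.5 nM R1881 (final) for 16 hr at 37C, 0% CO2; viability then read as live-cell protease fluorescence (CellTiter-Fluor, 30 min) in the same wells.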

Structure (SMILES) | Potency [1] | Potency [2] | Potency [3] | outcome [4] | outcome [5] | Potency [6] | Potency [7] | Potency [8] | Potency [9] | Potency [10] | Potency [11] | Potency [12] | outcome [13] | Potency [14] | Potency [15] | Potency [16] | Potency [17] | Potency [18]
O=C(Nc1ccc(Br)cc1)c1cc(Br)cc(Br)c1O | inactive and 43.6 µM (active) | inactive | 6.83 µM (active) and 10.9 µM (active) | inactive | inactive | 30.5 µM (active) | inactive | 13.7 µM (active) and 13.3 µM (active) | 21.6 µM (active) and 19.3 µM (active) and 29.8 µM (active) | 19.3 µM (active) and 29.8 µM (active) | 24.3 µM (active) | 2.42 µM (active) and inactive | inactive | – | – | – | – | –
CCCCN(CCCC)N=O | inactive | inactive | inactive | – | inactive | inactive | inactive | inactive | inactive | inactive | – | inactive | inactive | inactive | inactive | – | – | –
CCCCCCOC(=O)c1ccccc1C(=O)OCCCCCC | inactive | inactive | inactive | – | inactive | inactive | inactive | inactive | inactive | inactive | inactive | inactive | inactive | 49.5 µM (active) and inactive | inactive | – | – | –
CC(C)NC(C)C | inactive | inactive | inactive | inactive | inactive | inactive | inactive | inactive | inactive | inactive | – | inactive | inactive | – | inactive | inactive | – | –
NC(=S)Nc1ccccc1 | 55.9 µM (active) and inactive | inactive | 27.8 µM (active) and inactive | – | inactive | inactive | inactive | inactive | 24.7 µM (active) and inactive | 44 µM (active) and inactive | – | inactive | inactive | – | inactive | inactive | inactive | –
C[C@]12CCC(=O)C[C@@H]1CC[C@@H]1[C@@H]2CC[C@]2(C)[C@@H](O)CC[C@@H]12 | inactive | inactive | – | inactive | inactive | inactive | inactive | 17 µM (active) and 13.7 µM (active) | 67.8 µM (active) and inactive | 13.5 µM (active) and 12.2 µM (active) | – | – | – | inactive | inactive | – | – | –
O=C(O)C(F)(F)C(F)(F)C(F)(F)C(F)(F)C(F)(F)C(F)(F)C(F)(F)F | inactive | inactive | – | – | inactive | inactive | inactive | inactive | inactive | 30.6 µM (active) and 24.3 µM (active) | inactive | – | inactive | – | inactive | – | – | –
OCC(O)CO | inactive | inactive | inactive | – | inactive | inactive | inactive | inactive | inactive | inactive | inactive | inactive | inactive | inactive | inactive | inactive | – | –
CC(C)(C)c1ccccc1O | – | inactive | – | – | inactive | inactive | inactive | inactive | inactive | inactive | – | – | – | – | inactive | inactive | inactive | inactive
CNC(=O)Oc1cccc2c1OC(C)(C)O2 | inactive | inactive | inactive | – | inactive | inactive | inactive | inactive | inactive | inactive | inactive | inactive | inactive | inactive | inactive | – | – | –
Oc1ccc(-c2ccccc2)cc1 | inactive | inactive | inactive | – | inactive | – | inactive | inactive | inactive | – | – | inactive | inactive | – | inactive | – | – | –
Cc1ccc2c(c1N)C(=O)c1ccccc1C2=O | inactive | – | inactive | – | inactive | – | inactive | inactive | 27 µM (active) | 30.3 µM (active) | – | 6.04 µM (active) and inactive | inactive | – | – | inactive | – | –
O=C(CCl)c1ccccc1 | inactive | inactive | – | – | inactive | inactive | inactive | – | inactive | inactive | – | – | inactive | inactive | inactive | inactive | – | –
Brc1ccc(Oc2cc(Br)c(Br)cc2Br)c(Br)c1 | inactive | inactive | inactive | – | inactive | inactive | inactive | inactive | inactive | 30.6 µM (active) | – | inactive | – | inactive | inactive | inactive | inactive | –
